Among the data in PubChem BioAssay AID1645855 (Buhrlage Lab, Dana-Farber Cancer Institute and Novartis …, 2021) are inhibition values, retold here.

Among all 47,000 compounds or so, about 3,100 (6.6%) were called active. This excerpt belongs to a sample that is enriched for actives. A number with no mark means an inactive call. Cut-off read from the data, not from the text of the source: active = inhibition above about 30%; inactive = the rest.

This assay deals with Ubiquitin carboxyl-terminal hydrolase 17-like protein 5 (Homo sapiens) (UniProt A8MUK1). As to the kind of experiment: inhibitors of human USP17 deubiquitinase (AID 1645855). As to conditions: purified USP17, Ub-rhodamine cleavage fluorescence, 3 h; at 50 µM; stronger effect = higher value.
Chain of Ubiquitin carboxyl-terminal hydrolase 17-like protein 5 (Homo sapiens) (A8MUK1 whole entry, looked up): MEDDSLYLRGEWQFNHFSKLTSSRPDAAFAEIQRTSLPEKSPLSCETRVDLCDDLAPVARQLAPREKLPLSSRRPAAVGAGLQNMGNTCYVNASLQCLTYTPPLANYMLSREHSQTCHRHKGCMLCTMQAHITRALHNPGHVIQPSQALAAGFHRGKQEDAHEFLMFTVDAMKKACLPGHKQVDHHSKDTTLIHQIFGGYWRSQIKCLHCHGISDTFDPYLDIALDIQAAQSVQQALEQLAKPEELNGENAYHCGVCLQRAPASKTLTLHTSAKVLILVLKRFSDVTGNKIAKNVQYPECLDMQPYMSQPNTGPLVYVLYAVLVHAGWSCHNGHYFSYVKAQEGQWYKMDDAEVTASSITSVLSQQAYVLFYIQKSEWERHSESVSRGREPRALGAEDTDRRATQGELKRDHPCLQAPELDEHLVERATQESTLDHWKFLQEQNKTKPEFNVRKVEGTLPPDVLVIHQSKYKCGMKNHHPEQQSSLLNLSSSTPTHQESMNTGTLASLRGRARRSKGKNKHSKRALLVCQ
As usually defined, the inhibition is the drop in the measured response relative to a control, in per cent. Regarding `CCOc1ccc(-c2noc(-c3nn(-c4cccc(OC)c4)ccc3=O)n2)cc1`, the inhibition was 72.3% (active).

For the compound `O=C(Cc1nnc2c(-c3nc(C4CC4)no3)cccn12)Nc1ccccc1`, the inhibition is 69.9% (active).

As to `CCOC(=O)c1c(NC(=O)CNc2cc(C)ccc2C)sc(Cc2ccc3c(c2)OCO3)c1C`, the inhibition is 5.67%.

Turning to `CCOC(=O)c1cnn(-c2ncc(C(=O)OC)c(C(F)(F)F)n2)c1C(F)(F)F`, the inhibition is 3.18%.

`O=C(NCc1ccc2c(c1)OCO2)c1ccc(CS(=O)c2ccc(Cl)cc2)o1` (centres undefined): the inhibition is -0.0116%.

As for `Cn1c(=O)c(N2CCC(C(=O)NCc3ccc(F)cc3)CC2)nc2cccnc21`, the inhibition was 16.8%.

As for `COc1ccc(NC(=O)CCN2C(=O)c3cccnc3Sc3ccccc32)cc1`, the inhibition is 0.608%.

`Cc1nn(-c2ccccc2)c(C)c1S(=O)(=O)N1CCCCC1`: the inhibition is 3.01%.

In the case of `COc1ccc(-c2nc3c(c(=O)c4ccccc4n3C)c(=O)n2CCc2ccc(OC)c(OC)c2)cc1`, the inhibition was 7.74%.

Regarding `COc1ccc(NC(=O)CSc2ncccc2C(=O)N2CCC(Cc3ccccc3)CC2)cc1OC`, the inhibition is 11%.

Turning to `COc1cc(Cl)c(NC(=O)c2cc(-c3ccccn3)n[nH]2)c(OC)c1`, the inhibition was 47.4% (active).

Take `Cc1cc(C)c2nc3c(cc2c1)CN(Cc1ccco1)C(=O)O3`: the inhibition is 51.9% (active).

On to `Cc1cc(NC2CCCCC2)n2ncc(-c3ccc(Cl)cc3)c2n1`, for which the inhibition is -4.39%.

In the case of `Cc1ccc(NS(=O)(=O)c2cc3n(c2)CCCNC3=O)c(F)c1`, the inhibition was -11.3%.

For the compound `O=S(=O)(c1ccccc1F)N1CCCn2nnc(COCC3CC3)c2C1`, the inhibition was 0.743%.

Turning to `COc1cccc(CN2C(=O)c3ccccc3C2C(=O)NCc2ccccc2OC)c1` (centres undefined), the inhibition was 13.5%.

On to `Cc1ccc(NC(=O)NCc2nnnn2-c2ccccc2)cc1C`, for which the inhibition was -3.49%.

For `CCN1C[C@@]23CN(C(=O)c4ccc(OC)cc4)C[C@@H](C[C@@H]2S1(=O)=O)O3`, the inhibition was 0.859%.

Turning to `COc1ccc(CNC(=O)c2[nH]nc3c2CCc2ccccc2-3)cc1`, the inhibition was 67.3% (active).

As for `Cc1nc(C2CCCN2)nc2c1CCC(=O)N2CC1CCCCC1` (centres undefined), the inhibition is 3.63%.

Turning to `CN(CC(=O)Nc1ccc(F)cc1Cl)Cc1ccc2c(c1)OCO2`, the inhibition is -5.43%.

In the case of `O=C(Nc1ccc2sc(NC(=O)C3CCCCC3)nc2c1)NC1CCCC1`, the inhibition is 20.6%.

In the case of `Cc1nc(-c2ccc(C)c(S(=O)(=O)NCC(=O)Nc3cccc(Cl)c3)c2)no1`, the inhibition is -1.55%.

Regarding `Cc1cc(C)n2nc(CN(Cc3ccccc3)C(=O)c3ccccc3)nc2n1`, the inhibition was -5.53%.

Regarding `Cc1cccc(C2=NC3(CCN(CC(=O)Nc4ccccc4C)CC3)NC2=O)c1`, the inhibition is -42.3%.

Turning to `CC(=O)N[C@@]12CN(C)CC[C@@H]1[C@@H](c1ccccc1)N(CC(=O)Nc1ccc(F)cc1)C2`, the inhibition is -2.8%.

On to `CNC(=O)c1sc2nccnc2c1C1CCN(c2ccncn2)CC1`, for which the inhibition was -8.22%.

Turning to `Cc1nc(SCc2ccc([N+](=O)[O-])cc2)c2oc3ccccc3c2n1`, the inhibition is 12.4%.

For `CC1=C2C[C@@H]3C(CN4CCN(c5ccccn5)CC4)C(=O)O[C@@H]3C[C@@]2(C)CCC1` (some centres undefined), the inhibition was -3.81%.

In the case of `O=C(COc1cccc2ccc(N3CCC(Cc4ccccc4)CC3)nc12)NCc1ccc(F)cc1`, the inhibition is 35.1% (active).

For the compound `O=C1C(O)=C(c2ccc(O)c(O)c2)C(=O)C(O)=C1c1ccccc1`, the inhibition was 57.3% (active).

On to `CC(=O)N1CCCC(c2ccnc(Nc3ccccn3)n2)C1` (centres undefined), for which the inhibition was 6.44%.

`CC(=O)Nc1cccnc1-c1ccc(C(=O)Nc2ccc(C)c(C)c2)cc1`: the inhibition was 6.52%.

Turning to `Cc1ccccc1-c1nc(-c2cn(CC(=O)Nc3ccccc3)cn2)no1`, the inhibition was 10%.
